Reference: PubChem BioAssay (NCATS)
Records with an inconclusive call do not appear. Activity calls are given as the source filed them. Calls come from the whole dose curve; as a rule, active = well fitted cell-killing curve with a large enough effect; inconclusive = small, poorly fitted or top-dose-only effect, or effect the other way; inactive = flat fitted curve, though single readings scatter.

Tests used:
Assay in all cases: Primary qHTS to identify gynecologic anti-cancer compounds using libraries of approved drugs and bioactive compounds (AID 1345084); note: nearly all actives have a fitted effect of over 55% in size
Es-2 = conditions: Gynecologic cancer cell panel viability, ATPlite luminescence, 48 h; series mostly up to 57.5 µM
Outline: (§1)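 ATP-based viability (ATPlite), 1,000 cells/well, 16 h pre-incubation, 48 h compound at 37 C, 5% CO2, 15 min RT before read.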

HeLa = conditions: Gynecologic cancer cell panel viability, ATPlite luminescence, 48 h; series mostly up to 57.5 µM
Outline: as §1

Hek293T = conditions: Gynecologic cancer cell panel viability, ATPlite luminescence, 48 h, control line for the selectivity index; series mostly up to 57.5 µM
Outline: as §1

JEG-3 = conditions: Gynecologic cancer cell panel viability, ATPlite luminescence, 48 h; series mostly up to 57.5 µM
Outline: as §1

OV90 = conditions: Gynecologic cancer cell panel viability, ATPlite luminescence, 48 h; series mostly up to 57.5 µM
Outline: as §1

PA-1 = conditions: Gynecologic cancer cell panel viability, ATPlite luminescence, 48 h; series mostly up to 57.5 µM
Outline: as §1

SKOV3 = conditions: Gynecologic cancer cell panel viability, ATPlite luminescence, 48 h; series mostly up to 57.5 µM
Outline: as §1

Tov-21-G = conditions: Gynecologic cancer cell panel viability, ATPlite luminescence, 48 h; series mostly up to 57.5 µM
Outline: as §1

Tov112D = conditions: Gynecologic cancer cell panel viability, ATPlite luminescence, 48 h; series mostly up to 57.5 µM
Outline: as §1
% is set by controls: 0 for no effect and ±100 for the full control effect.

CC1CCC2(C)C(CC(O)C(O)C23CO3)C1(C)CCC1=CC(O)OC1=O (configuration not stated)
inactive: Potency (Es-2) | Potency (HeLa) | Potency (Hek293T) | Potency (JEG-3) | Potency (OV90) | Potency (PA-1) | Potency (SKOV3) | Potency (Tov-21-G) | Potency (Tov112D)

CC1=C(C)C(=O)OC(C(C)(O)C2CCC3C4CC=C5CC(OC6OC(COC7OC(CO)C(O)C(O)C7O)C(O)C(O)C6O)CC(O)C5(C)C4CCC32C)C1 (configuration not stated)
inactive: Potency (Es-2) | Potency (HeLa) | Potency (Hek293T) | Potency (JEG-3) | Potency (OV90) | Potency (PA-1) | Potency (SKOV3) | Potency (Tov-21-G) | Potency (Tov112D)

Cc1c(-c2ccnn2C)cc(C(=O)NCc2ccc(S(C)(=O)=O)cn2)c(=O)n1-c1cccc(C(F)(F)F)c1
inactive: Potency (Es-2) | Potency (HeLa) | Potency (Hek293T) | Potency (JEG-3) | Potency (OV90) | Potency (PA-1) | Potency (SKOV3) | Potency (Tov-21-G) | Potency (Tov112D)

C[C@]12CCC(=O)C=C1[C@@H](O)C[C@@H]1[C@@H]2[C@@H](O)C[C@@]2(C)[C@H]1CC[C@]2(O)C(=O)CO
inactive: Potency (Es-2) | Potency (HeLa) | Potency (Hek293T) | Potency (JEG-3) | Potency (OV90) | Potency (PA-1) | Potency (SKOV3) | Potency (Tov-21-G) | Potency (Tov112D)

CC(C)(C)c1cc(CN2CCN(CC(O)c3ccc(Cl)cc3)CC2)cc(C(C)(C)C)c1O (configuration not stated)
inactive: Potency (Es-2) | Potency (HeLa) | Potency (Hek293T) | Potency (JEG-3) | Potency (OV90) | Potency (PA-1) | Potency (SKOV3) | Potency (Tov-21-G) | Potency (Tov112D)

C=C1CC/C=C(/CO)C(=O)C[C@@H]2[C@@H]1CC2(C)C
inactive: Potency (Es-2) | Potency (HeLa) | Potency (Hek293T) | Potency (JEG-3) | Potency (OV90) | Potency (PA-1) | Potency (SKOV3) | Potency (Tov-21-G) | Potency (Tov112D)

C[C@H]1C[C@H]2[C@@H]3CCC4=CC(=O)C=C[C@]4(C)[C@@]3(F)[C@@H](O)C[C@]2(C)[C@@]1(O)C(=O)COP(=O)(O)O
inactive: Potency (Es-2) | Potency (HeLa) | Potency (Hek293T) | Potency (JEG-3) | Potency (OV90) | Potency (PA-1) | Potency (SKOV3) | Potency (Tov-21-G) | Potency (Tov112D)

C[C@H]1CC[C@@]2(OC1)O[C@H]1CC3C4CC=C5C[C@H](O)C[C@@H](O[C@@H]6O[C@@H](C)[C@H](O)[C@@H](O)[C@H]6O[C@@H]6O[C@@H](C)[C@H](O)[C@@H](O)[C@H]6O)[C@]5(C)C4CC[C@]3(C)[C@H]1[C@@H]2C (some centres not stated)
inactive: Potency (Es-2) | Potency (HeLa) | Potency (Hek293T) | Potency (JEG-3) | Potency (OV90) | Potency (PA-1) | Potency (SKOV3) | Potency (Tov-21-G) | Potency (Tov112D)

CC(C)CC(=O)OC[C@H]1O[C@@](COC(=O)CC(C)C)(O[C@H]2O[C@H](CO)[C@@H](O)[C@H](O)[C@H]2OC(=O)CC(C)C)[C@@H](OC(=O)CC(C)C)[C@@H]1O
inactive: Potency (Es-2) | Potency (HeLa) | Potency (Hek293T) | Potency (JEG-3) | Potency (OV90) | Potency (PA-1) | Potency (SKOV3) | Potency (Tov-21-G) | Potency (Tov112D)

C[C@@]12C[C@]3(O)O[C@H](O1)[C@]1(COC(=O)c4ccccc4)[C@H]3C[C@@]12O[C@@H]1O[C@H](COC(=O)c2ccccc2)[C@@H](O)[C@H](O)[C@H]1O
inactive: Potency (Es-2) | Potency (HeLa) | Potency (Hek293T) | Potency (JEG-3) | Potency (OV90) | Potency (PA-1) | Potency (SKOV3) | Potency (Tov-21-G) | Potency (Tov112D)

CC(C)(O)c1ccc2c(c1)C(=O)CC1[C@](C)(CO)CCC[C@]21C (some centres not stated)
inactive: Potency (Es-2) | Potency (HeLa) | Potency (Hek293T) | Potency (JEG-3) | Potency (OV90) | Potency (PA-1) | Potency (SKOV3) | Potency (Tov-21-G) | Potency (Tov112D)

CC1OC(OC2C(CO)OC(OCC3OC(OC(=O)C45CCC(C)(C)CC4C4=CCC6C7(C)CCC(OC8OC(C(=O)O)C(O)C(OC9OC(CO)C(O)C(O)C9O)C8O)C(C)(C)C7CCC6(C)C4(C)CC5)C(O)C(O)C3O)C(O)C2O)C(O)C(O)C1O (configuration not stated)
inactive: activity change, negative = cytotoxicity (Es-2) 5.55% [at 6.55 µM] | activity change, negative = cytotoxicity (HeLa) -1.58% [at 6.55 µM] | activity change, negative = cytotoxicity (Hek293T) 6.6% [at 6.55 µM] | activity change, negative = cytotoxicity (JEG-3) 9.3% [at 6.55 µM] | activity change, negative = cytotoxicity (OV90) 0.685% [at 6.55 µM] | activity change, negative = cytotoxicity (PA-1) 14.3% [at 6.55 µM] | activity change, negative = cytotoxicity (SKOV3) 21% [at 6.55 µM] | activity change, negative = cytotoxicity (Tov-21-G) 0.671% [at 6.55 µM] | activity change, negative = cytotoxicity (Tov112D) 0.769% [at 6.55 µM]

C[C@H]1CN(C[C@H](Cc2ccccc2)C(=O)NCC(=O)O)CC[C@@]1(C)c1cccc(O)c1
inactive: Potency (Es-2) | Potency (HeLa) | Potency (Hek293T) | Potency (JEG-3) | Potency (OV90) | Potency (PA-1) | Potency (SKOV3) | Potency (Tov-21-G) | Potency (Tov112D)
